Data published in PubChem BioAssay.
The other results are listed elsewhere or left out. The source made the active and inactive calls.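 How the source made its calls: active means mean inhibition of the reporter signal across four replicates at the single tested dose of 50% or more; inactive means the rest.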

Assay: HIF-1a luciferase reporter signal reduction – MiaPaCa-2 cells, single concentration, counter-screen for HIF-2a inhibitor project, confirmation (AID 651589)
Conditions: MiaPaCa-2 HIF-1a luciferase reporter, desferoxamine, overnight; at 18.8 µM; stronger effect = higher value

SMILES	inhibition
Cc1cccc(CS(=O)(=O)c2ncc(Cl)c(C(=O)Nc3ccc(F)cc3)n2)c1	86.8% (active)
COc1ccc2c(c1OC)C(=O)OC2Nc1nc(-c2ccccc2)cs1 (stereo not given)	105% (active)
N#Cc1cccc(NC(=O)COC(=O)c2ccccc2C(=O)c2ccc(Cl)c([N+](=O)[O-])c2)c1	108% (active)
CSc1nc(-c2ccccc2)nc(C(Cl)Cl)n1	105% (active)

Assay: inhibitors of PAF-induced NFkB signaling in CF airway cells, dose response, cell-based, uHTS hits, panel, cytotoxicity readout (AID 624344)
Conditions: CF bronchial epithelial cells, PAF-induced NFkB reporter inhibition, with PAF, run 1; at 79 µM (top of the series) unless noted

SMILES	inhibition
COc1ccc2c(c1OC)C(=O)OC2Nc1nc(-c2ccccc2)cs1 (stereo not given)	109%
OCCNc1nc(Nc2ccc(Cl)c(Cl)c2)nc2ccccc12	110%
N#Cc1cccc(NC(=O)COC(=O)c2ccccc2C(=O)c2ccc(Cl)c([N+](=O)[O-])c2)c1	103%

Assay: as above
Conditions: CF bronchial epithelial cells, PAF-induced NFkB reporter inhibition, with PAF, run 2; at 79 µM (top of the series) unless noted

SMILES	inhibition
COc1ccc2c(c1OC)C(=O)OC2Nc1nc(-c2ccccc2)cs1 (stereo not given)	103%
OCCNc1nc(Nc2ccc(Cl)c(Cl)c2)nc2ccccc12	105%
N#Cc1cccc(NC(=O)COC(=O)c2ccccc2C(=O)c2ccc(Cl)c([N+](=O)[O-])c2)c1	111%
